The nature of this experiment: modulators of mitochondrial supercomplex assembly, cell-based, luminescence, Hoechst nuclei count (AID 1645838).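 For all read-outs here: control cybrid cells.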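 For z-score: higher means more mitochondrial supercomplex formation.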 As to conditions: Cells, luminescence/Hoechst cell count ratio, supercomplex reporter; for z-score: stronger effect = higher value; for cell count: measured here: cell number, Hoechst nuclei count.
Where [1] appears, read: library stock concentration (final well concentration not given) 46 uM.
[2] abbreviates: library stock concentration (final well concentration not given) 278 uM.
The mark [3] stands for this setting: library stock concentration (final well concentration not given) 1.67 mM.
Where [4] appears, read: library stock concentration (final well concentration not given) 80 uM.
Where [5] appears, read: library stock concentration (final well concentration not given) 400 uM.
[6] abbreviates: library stock concentration (final well concentration not given) 2 mM.
[7] abbreviates: library stock concentration (final well concentration not given) 10 mM.

The text below walks through data of PubChem BioAssay AID1645838 (ICCB-Longwood Screening Facility, Harvard Medical School, 2021).

Values joined by “and” are separate entries in the source; they are usually repeats but may differ in a detail not shown here. Equal entries are not always repeated. Hit rate of the full screen: of about 2,000 compounds, about 100 (5%) were called active. Cut-off read from the data, not from the text of the source: active = z-score above about 2; inactive = the rest. The list comes from a sample in which actives are over-represented; it also holds similar structures and randomly drawn compounds. Where a structure was tested more than once in an assay, its records may differ in their call.

As for `CCCCCCCCCCCCCCCC(=O)OC[C@@H](O)COP(=O)([O-])OCC[N+](C)(C)C`, the outcome was “inactive; censored for cell count”.

Turning to `COc1cc(Nc2c(C#N)cnc3cc(OCCCN4CCN(C)CC4)c(OC)cc23)c(Cl)cc1Cl`, where the note is “library stock 10 mM”, the outcome is “inactive; censored for cell count”. Moreover, the z-score reads like this: under setting [1], -0.0511 (inactive); under setting [2], 0.0803 (inactive); under setting [3], 2.12 (active). Besides, the cell count was 5680 under setting [1], 5890 under setting [2] and 3280 under setting [3].

As for `COc1cc2ncnc(Nc3ccc(F)c(Cl)c3)c2cc1OCCCN1CCOCC1`, the z-score reads like this: under setting [4], 0.183 (inactive); under setting [5], 0.0655 (inactive); under setting [6], 0.641 (inactive); under setting [7], 1.23 (inactive). In addition, the cell count reads like this: under setting [4], 5740; under setting [5], 5370; under setting [6], 5790; under setting [7], 4940.

Turning to `COc1cc2c(Oc3ccc4[nH]c(C)cc4c3F)ncnc2cc1OCCCN1CCCC1`, the z-score is -0.259 (inactive) under setting [1], -0.207 (inactive) under setting [2], -0.199 (inactive) under setting [3] and 0.419 (inactive) under setting [7]. Also, the cell count was found to be 4900 under setting [1], 4920 under setting [2], 4790 under setting [3] and 3820 under setting [7].

With `CC1CN(Cc2ccccc2)CC1c1nc2c(cnn2C2CCOCC2)c(=O)[nH]1` (configuration not stated), the z-score under setting [4] is -0.245 (inactive), the z-score under setting [5] is -0.201 (inactive), the z-score under setting [6] is -0.281 (inactive) and the z-score under setting [7] was -0.05 (inactive). Further, the cell count is 6480 under setting [4], 6460 under setting [5], 6500 under setting [6] and 5630 under setting [7].

Turning to `CCCCCOc1ccccc1C(O)CC#CCCCC(=O)OC` (configuration not stated), the z-score is -0.738 (inactive) and the cell count worked out at 4890.

`COc1cc(C)c(Sc2cnc(NC(=O)c3ccc(CNC(C)C(C)C)cc3)s2)cc1C(=O)N1CCN(C(C)=O)CC1` (configuration not stated): the outcome (library stock 10 mM) is “inactive; censored for cell count”. Besides, the z-score runs as follows: under setting [4], -0.488 (inactive); under setting [5], -0.307 (inactive); under setting [6], 0.194 (inactive). Besides, the cell count by setting is: under setting [4], 4600; under setting [5], 4380; under setting [6], 4120.

As for `CC(CSC(=O)c1ccccc1)C(=O)N1CC(Sc2ccccc2)CC1C(=O)O` (configuration not stated), the z-score runs as follows: under setting [4], -0.846 (inactive); under setting [5], -0.854 (inactive); under setting [6], -0.642 (inactive); under setting [7], -0.914 (inactive). Moreover, the cell count reads like this: under setting [4], 6770; under setting [5], 5990; under setting [6], 6700; under setting [7], 6110.

With `CCCCC[C@H](O)/C=C/[C@@H]1[C@@H](C/C=C\CCCC(=O)N(CC)CC)[C@@H](O)C[C@H]1O`, the z-score was -1.04 (inactive) and the cell count was 5830.

`NC(=O)c1noc(C(CCCC2CCCCC2)CC(=O)NO)n1` (configuration not stated): the z-score under setting [1] is -0.365 (inactive), the z-score under setting [2] was -0.421 (inactive), the z-score under setting [3] was -0.0342 (inactive) and the z-score under setting [7] is 2.42 (active). Besides, the cell count reads like this: under setting [1], 6320; under setting [2], 6380; under setting [3], 5390; under setting [7], 2560.

As for `C=C1C(=O)O[C@H](CCCCCCCC)[C@H]1C(=O)O`, the z-score is -0.4 (inactive) and the cell count was determined as 5960.

With `CCCCC/C=C\CCCCCCCCCCCCC(=O)O`, the z-score is -0.87 (inactive) and the cell count came to 5480.

In the case of `CN(C)CCCCCCOc1ccc(-n2ccnc2)cc1`, the z-score is 2.07 (active) and 0.161 (inactive); the cell count is 4900 and 5850.

As to `COc1ccc(CCCOC(Cn2ccnc2)c2ccc(OC)cc2)cc1` (configuration not stated), the z-score was 0.304 (inactive) and the cell count was 4930.
